# From PubChem BioAssay
# The source made the active and inactive calls.
# Legend:
# [1] = biological target: Albumin (Bos taurus) (UniProt P02769); assay: compounds binding labelled BSA control protein – biochemical, small-molecule microarray, Alexa647 label, 635/667 nm fluorescence, artefact control for SMM control protein annotation, profiling panel (AID 1118); details: BSA-A647 binding, fluorescence 635 nm, higher = more signal;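 also: score merges 667 nm emission intensity and signal-to-noise per printed compound spot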
# [2] = probe aXIP binding to arrayed compounds – biochemical, NeuroSMM set, 635/667 nm fluorescence, primary screen (AID 1119); details: small-molecule microarray, higher = more signal, called active from +8 up or from −8 down;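 also: probe is the protein aXip251-270 applied at 1 µg/mL to compound-printed slides; binding of probe to printed compounds measured as 667 nm fluorescence plus signal to noise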
# [3] = probe aNOTCH3 binding on compound microarray – biochemical, small-molecule microarray, 635/667 nm fluorescence, primary screen (AID 1120); details: higher = more signal;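 also: probe is a biotin-tagged antibody raised against NOTCH3 rather than NOTCH3 protein; score merges spot fluorescence near 667 nm with spot signal to noise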
# [4] = probe aNOTCH2 binding on compound microarray – biochemical, small-molecule microarray, 635/667 nm fluorescence, primary screen (AID 1121); details: higher = more signal;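 also: score merges feature fluorescence read at 667 nm with its signal to noise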
# [5] = biological target: Carbonic anhydrase 2 (Homo sapiens) (UniProt P00918); assay: compounds binding carbonic anhydrase 2 – biochemical, small-molecule microarray, Alexa647-labelled CAII, profiling panel (AID 1122); details: CAII-A647 binding fluorescence, higher = more signal
# [6] = COS7 lysate on small-molecule microarray, probe aHis, 635 nm (AID 1123); details: COS7 cell lysate, fluorescence, higher = more signal;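 also: z-score combines 667nm fluorescence intensity with signal-to-noise per printed compound spot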
# [7] = probe aLAP1 signal on lysate-treated microarray – cell lysate, small-molecule microarray, COS7 lysate, primary screen (AID 1124); details: probe aLAP1, fluorescence, higher = more signal;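 also: lysate comes from COS7 cells expressing LAP1 and is applied at 0.3 µg/mL; score merges spot fluorescence near 667 nm with signal-to-noise over triplicate slides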
# [8] = test system: Sam68 (KHDRBS1); assay: compounds binding KHDRBS1 protein – biochemical, small-molecule microarray, 635 nm fluorescence, primary screen (AID 1125); details: higher = more signal;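 also: score merges 667 nm channel intensity with signal to noise over triplicate slides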
# [9] = test system: Chordin-like protein 2 (CHRDL2); assay: compounds binding chordin-like 2 – biochemical, small-molecule microarray, 635 nm fluorescence, primary screen (AID 1126); details: fluorescence 635 nm, higher = more signal;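 also: printed compound slides probed with Chrdl2 protein at 4 µg/mL for 1 h at 4 C; score merges 667 nm emission intensity with signal to noise over three replicate slides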
# [10] = biological target: Concanavalin-A (Canavalia ensiformis) (UniProt P02866); assay: compounds binding concanavalin A lectin – biochemical, small-molecule microarray, Alexa647 label, 635 nm, artefact control for SMM control protein annotation, primary screen (AID 1127); details: ConA-A647 binding fluorescence, higher = more signal;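 also: z combines 667 nm emission intensity with signal-to-noise across three replicate slides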
# Sequence of Concanavalin-A (Canavalia ensiformis) (P02866 whole entry, looked up): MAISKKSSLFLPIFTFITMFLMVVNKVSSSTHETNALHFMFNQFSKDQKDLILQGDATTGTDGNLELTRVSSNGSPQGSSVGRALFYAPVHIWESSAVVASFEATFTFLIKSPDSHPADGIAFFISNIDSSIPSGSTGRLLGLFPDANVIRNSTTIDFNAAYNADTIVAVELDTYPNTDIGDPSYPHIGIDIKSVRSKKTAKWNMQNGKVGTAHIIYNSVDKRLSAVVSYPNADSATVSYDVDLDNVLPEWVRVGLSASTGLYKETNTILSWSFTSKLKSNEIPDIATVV
# Sequence of Albumin (Bos taurus) (P02769 whole entry, looked up): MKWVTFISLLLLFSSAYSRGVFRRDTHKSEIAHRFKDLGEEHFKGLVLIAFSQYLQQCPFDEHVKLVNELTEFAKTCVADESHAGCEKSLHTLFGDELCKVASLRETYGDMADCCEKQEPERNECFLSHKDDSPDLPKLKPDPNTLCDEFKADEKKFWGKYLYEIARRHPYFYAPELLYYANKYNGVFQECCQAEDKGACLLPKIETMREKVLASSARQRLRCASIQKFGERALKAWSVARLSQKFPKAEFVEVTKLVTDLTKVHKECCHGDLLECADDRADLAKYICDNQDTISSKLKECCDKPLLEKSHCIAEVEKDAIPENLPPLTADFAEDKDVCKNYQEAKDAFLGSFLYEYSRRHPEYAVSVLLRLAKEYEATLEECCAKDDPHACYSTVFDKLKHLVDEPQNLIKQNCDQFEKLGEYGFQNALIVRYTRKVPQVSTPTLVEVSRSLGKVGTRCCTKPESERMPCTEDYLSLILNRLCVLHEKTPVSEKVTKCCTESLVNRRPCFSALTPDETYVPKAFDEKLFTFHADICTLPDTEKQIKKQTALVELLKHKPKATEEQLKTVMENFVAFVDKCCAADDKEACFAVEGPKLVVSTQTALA
Structure (SMILES),composite z-score [1],composite Z-score [2],composite z-score [3],composite z-score [4],composite z-score [5],composite z-score [6],composite z-score [7],composite z-score [8],composite z-score [9],composite z-score [10]
C[C@H]1C2[C@H](Cc3ccccc3)NC(=O)[C@]23C(=O)NCC(=O)N2CCC[C@H]2C(=O)NC/C=C\C/C=C/C3[C@@H]2O[C@]12C (stereo not given in full),-0.674,-0.403 (inactive),0.155,-0.176,0.718,-0.981,-0.632,-0.158,0.486,-0.351
C=C(/C(=C/C[C@H](OC(=O)c1ccncc1)c1ccccc1OCCO)c1cc(C(=O)OC)ccc1OC)C(C)C,0.407,-0.104 (inactive),-0.0288,-0.102,0.453,0.537,-0.0576,1.06,0.33,0.737
C=CCC(OC(C)=O)[C@@H]1[C@@H](N(Cc2cccc3ccccc23)C(=O)c2cccc3ccccc23)c2cc(OCCCO)ccc2N1C(=O)Cc1ccc2ccccc2c1 (stereo not given in full),-0.351,-0.745 (inactive),-0.128,-0.147,-0.272,-0.331,-0.397,-0.0418,0.295,-0.508
CC(=O)n1cc(C(O)C2C=CC3C(=O)N(c4ccccc4)C(=O)C3N2Nc2ccccc2F)c2ccccc21 (stereo not given),0.332,0.169 (inactive),-0.189,-0.162,0.754,1.84,0.386,0.505,-0.997,0.76
COC(=O)[C@]1(CO)N=C(c2ccc(OCCCO)cc2)O[C@@H]1c1ccccc1CN=[N+]=[N-],-0.421,0.277 (inactive),-0.122,-0.127,0.7,1.25,0.0153,0.363,0.265,0.257
COCCOC(=O)N1C(=O)[C@@]2(c3cc(C#CC4=CCCCC4)ccc31)[C@H](C(=O)N1CCN(c3ncccn3)CC1)[C@H]1C(=O)O[C@H](c3ccccc3)[C@H](c3ccccc3)N1[C@@H]2c1ccccc1OCCO,0.768,0.0421 (inactive),0.0433,-0.0928,0.169,1.8,0.35,1.31,0.277,1.11
COCCCNC(=O)[C@@]1(Sc2ccc(C)cc2)CC(=O)N(C2CCCCC2)[C@@H]1c1ccc(CO)cc1I,0.68,0.441 (inactive),0.145,-0.0096,0.481,1.8,0.0839,1.25,0.818,1.07
COc1ccc(CCNC(=O)[C@@]2(C)c3ccccc3C(=O)N(Cc3cc(C(F)(F)F)cc(C(F)(F)F)c3)[C@H]2c2ccc(CO)cc2)cc1,0.0386,0.793 (inactive),-0.179,-0.161,0.643,2.41,0.558,1.13,0.394,0.308
CC(=O)c1ccc(C(O)C2C=CC3C(=O)NC(=O)C3N2Nc2ccc(Cl)cc2Cl)cc1 (stereo not given),0.843,0.0186 (inactive),-0.0151,-0.0097,0.759,2.15,-0.227,-0.0077,0.0823,-0.185
COc1cc(OC)c(C(O)C2C=CC3C(=O)N(c4ccccc4)C(=O)C3N2Nc2ccccc2F)cc1Br (stereo not given),0.89,0.476 (inactive),0.378,-0.0664,0.693,2.91,0.408,1.34,-0.577,1.1
CCCCC=C[C@@H](NC(=O)c1ccc(C(F)(F)F)cc1)c1ccccc1,-0.81,0.734 (inactive),-0.165,-0.125,-0.273,0.0379,-0.0554,-0.0265,-0.94,-0.792
NC(=O)[C@@]1(CCS(=O)(=O)c2ccccc2)COC(c2ccc(OCCCO)cc2)=N1,0.336,-0.823 (inactive),0.119,0.327,0.445,0.043,-0.84,-0.0922,-0.536,0.411
Cc1ccc(F)cc1S(=O)(=O)N[C@@H]1CCN(Cc2ccc3c(c2)OCO3)C1,0.167,-0.0662 (inactive),-0.129,-0.147,0.0085,-0.702,0.0521,-0.148,0.0213,-0.319
CCCCN1CC=CC23O[C@@H]4C=CCOC(=O)[C@@H]4[C@H]2C(=O)N(C(CO)C(C)C)[C@@H]3C1=O (stereo not given in full),-0.709,-0.0632 (inactive),-0.279,-0.14,0.321,-0.665,-0.304,-0.616,-0.0407,-0.868
CO[C@H]1O[C@H](CO)[C@@H](OC(=O)Nc2ccccc2)[C@@H]2OC(=O)[C@H](Cc3ccccc3)C/C=C/C[C@@H](Cc3ccccc3)C(=O)O[C@@H]12,0.548,1.96 (inactive),0.177,0.371,0.559,1.28,0.597,0.921,0.152,0.628
